Sampled rows, rich in hits. Any-hit rate of the full collection: about 9%.
PLK1 PBD block: PLK1 (human) polo-box domain binding inhibition. Plk1 PBD binding of FITC phosphopeptide, fluorescence polarization. Potency, µM, for inactives: max response, negative = inhibition, most hits filed as inhibitors. 2.8% of 360,000 active. AID 720504; further: series mostly up to about 57 µM; on the % scale 0 is the no-effect control and ±100 the full control effect; nearly all actives have a fitted effect of over 65% in size
12-LOX inh: inhibitors of human 12S-lipoxygenase ALOX12; purified 12hLO, xylenol orange hydroperoxide absorbance; Potency, µM (top dose mostly 108 µM), for inactives: at the highest dose activity change, negative = inhibition, most hits filed as inhibitors; 1.1% of 580,000 active; AID 1671190; further: on the % scale 0 is the no-effect control and ±100 the full control effect
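Purified human 12hLO at 150 nM in 25 mM Hepes, 0.01% Triton X-100, pH 7.0, preincubated 15 min at room temperature with compound. Reaction started with 40 uM arachidonic acid, 30 min at room temperature. Hydroperoxide measured by Fe-xylenol orange, 573/405 nm absorbance ratio.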
HP1b binding inh: blocks HP1-beta chromodomain binding to methylated histone tails. AlphaScreen HP1-beta / biotin-H3K9me3 peptide binding. Potency, µM (titrated, usually from 114 µM), inactives show top-dose activity change, negative = inhibition, usual class: inhibitors. 0.56% of 390,000 active. P83916. AID 540317; further: nearly all actives have a fitted effect of over 70% in size
Target sequence (P83916 whole entry, looked up): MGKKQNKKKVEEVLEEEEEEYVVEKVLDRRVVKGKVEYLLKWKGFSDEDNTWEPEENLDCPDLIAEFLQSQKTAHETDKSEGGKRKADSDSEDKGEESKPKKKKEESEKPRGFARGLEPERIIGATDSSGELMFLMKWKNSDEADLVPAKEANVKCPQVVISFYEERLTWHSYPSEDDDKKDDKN
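Compound inhibition of the preformed complex between 50 nM HP1-beta and 50 nM biotinylated H3K9me3 peptide was read by AlphaScreen. Buffer was PBS pH 7.4 with 0.01% Tween-20. Incubations ran 30 min at room temperature, with 10 ug/mL donor/acceptor beads.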
JMJD2A Tudor inh: inhibitors of human JMJD2A Tudor domain. O75164. AlphaScreen JMJD2A-Tudor / H3K4me3 peptide binding. Potency, µM (top dose mostly 114 µM), without a hit: at the top dose activity change, negative = inhibition, hits mostly inhibitors. 4.4% of 390,000 active; further: on the % scale 0 is the no-effect control and ±100 the full control effect; nearly all actives have a fitted effect of over 50% in size
BAZ2B block: BAZ2B (human) inhibition; 4.4% of 360,000 active; AlphaScreen BAZ2B-H3K14Ac peptide displacement; Potency, µM (top dose mostly 114 µM), inactives show top-dose activity change, negative = inhibition, actives largely listed as inhibitors; Q9UIF8; AID 504333; further: on the % scale 0 is the no-effect control and ±100 the full control effect; nearly all actives have a fitted effect of over 60% in size
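In this displacement format the biotinylated H3(5-23) peptide acetylated at Lys14 serves as ligand at 50 nM, with BAZ2B at 50 nM in PBS pH 7.4 containing 0.01% Tween-20. Donor and acceptor beads are 10 ug/mL final.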
G9a inh: blocks human histone lysine methyltransferase G9a | 8.8% of 350,000 active | G9a H3K9 monomethylation, AlphaScreen, 2 h | Potency, µM (titrated, usually from 102 µM), for the others: at the top dose activity, negative = inhibition, most hits filed as inhibitors | Q96KQ7 | AID 504332; further: on the % scale 0 is the no-effect control and ±100 the full control effect; nearly all actives have a fitted effect of over 75% in size
Target sequence (Q96KQ7 913-1193 limits assumed): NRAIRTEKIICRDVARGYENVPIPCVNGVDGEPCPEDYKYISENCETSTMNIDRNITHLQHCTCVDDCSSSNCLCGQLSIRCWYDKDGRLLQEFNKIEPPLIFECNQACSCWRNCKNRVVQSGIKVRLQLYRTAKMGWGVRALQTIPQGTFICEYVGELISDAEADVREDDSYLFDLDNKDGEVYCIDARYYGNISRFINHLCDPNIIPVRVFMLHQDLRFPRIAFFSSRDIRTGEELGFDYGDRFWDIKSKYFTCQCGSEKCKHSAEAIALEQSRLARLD
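Signal arises when biotinylated H3K9 peptide, once monomethylated, bridges streptavidin donor and antibody-captured acceptor beads. Enzyme at 20 nM was preincubated 15 min with test compounds; peptide 500 nM and SAM 20 uM then reacted for 2 h.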
Starred values were filed as active, the others as inactive; ? = inconclusive; nt = not tested or not shown; ! = not active in a repeat; [ ] = dose if it differs, or a comment. The call rests on the fitted dose curve; in most records, active means well fitted curve in the direction sought with a large enough effect; inconclusive means small, poorly fitted or top-dose-only effect, or another doubt; inactive means no such curve, though single readings can be large; an effect the other way counts as inactive or inconclusive. Potency means the concentration at half of the fitted maximal effect.

SMILES | PLK1 PBD block | 12-LOX inh | HP1b binding inh | JMJD2A Tudor inh | BAZ2B block | G9a inh
CCOc1ccccc1N1CCN(Cc2ccc(Br)s2)CC1 | 0% | ? | ? | 3.2µM* | ? | ?
COc1ccc(-c2nc(-c3c(C)noc3C)cc3c2cc(-c2ccccc2)n3C)cn1 | nt | -1%[176 µM] | nt | nt | nt | nt
CC1(C)CC(=O)C(C(c2ccc(Br)cc2)C2C(=O)CC(C)(C)CC2=O)C(=O)C1 | 19µM* | -5% | 41% | -25% | 4% | 45µM*
CCOc1ccccc1Nc1sc(C(=O)c2ccccc2)c(N)c1C(=O)NCCc1ccccc1 | nt | -4% | 34% | -34% | -2% | ?
CC(=O)NNC(=O)CCn1c2c(c3ccccc31)CCCC2 | -3% | 27% | -10% | -33% | ? | nt
O=C(NCCN1C(=O)S/C(=C\c2cccnc2)C1=O)C1=NN(c2ccccc2)C(=O)CC1 | 3.8µM* | ? | -29% | 3.5µM* | -11% | -1%[59 µM]
Fc1ccc(CNC(=S)N2CCc3ccccc32)cc1 | nt | -9% | nt | nt | nt | nt
O=C1c2ccc(Oc3cccc([N+](=O)[O-])c3)cc2C(=O)N1c1ccccn1 | 11µM* | -4% | -4% | ? | -16% | ?
Cc1ccc(Nc2nnc(SCC3CCCCO3)s2)cc1 (centres undefined) | -2% | -6% | 40% | -4% | 16% | 40µM*
Cc1c(C#N)c2ccccc2n1C | -4% | 38% | 37% | -4% | -1% | 26%
CCCC(=O)Nc1ccc(NC(=O)c2cccs2)cn1 | 4% | 52% | 30% | -8% | 5% | 14%[12.7 µM]
O=C(NNC(=S)Nc1ccc(Cl)cc1)c1cccs1 | -25% | -12% | 17% | -27% | -4% | 25µM*
NS(=O)(=O)c1ccc(NNC(=O)c2cccs2)cc1 | -17% | -1% | 47% | 7% | -3% | 10µM*
O=C(Nc1nnc(CCN2CCCCC2)s1)c1ccc(Cl)cc1Cl | -9% | ? | 37% | -14% | -5% | -22%
COc1ccc(C(=O)NCCS(=O)(=O)NCc2ccc3c(c2)OCO3)cc1 | -8% | 8% | 9% | -10% | 11% | 8%[0.501 µM]
COc1ccc(C(=S)N2CCOCC2)cc1OC(=O)c1cccc([N+](=O)[O-])c1 | -11% | -17% | -4% | ? | -3% | -2%
Cc1ccc(NC2=C(Cl)C(=O)c3ccccc3C2=O)cc1 | -3% | 14% | -20% | ? | ? | 79µM*
O=C(CCCNC(=O)c1ccc(Cl)cc1)NCc1ccc(F)cc1 | 27µM* | -13% | -14%[57 µM] | -11% | -21% | -26%
O=C1c2ccccc2NC(c2ccc(OCc3ccccc3)c(OCc3ccccc3)c2)N1Cc1ccco1 (centres undefined) | nt | nt | 2%[57 µM] | -17%[57.1 µM] | nt | nt
CCOc1ccc(NC(=O)/C(C=Nc2ccccc2)=C(\C)O)cc1 | ? | 11% | -15% | ? | -15% | 45µM*
O=C(Nc1nnc(SCc2ccccc2)s1)C1=COCCO1 | -14% | 2% | 28% | -11% | 10% | -9%
Brc1ccc(-c2c(-c3ccsc3)sc3ccccc23)cn1 | -1% | -20% | 84% | 39% | -4% | 3%[0.501 µM]
Cc1cccn2c(=S)[nH]nc12 | 0% | ? | 71µM* | 2.8µM* | nt | nt
CCCSc1ncc(Cl)c(C(=O)N(Cc2cccc(Cl)c2)C2CCS(=O)(=O)C2)n1 (centres undefined) | nt | -18% | 33% | -13% | -1% | 1%[59 µM]
Cc1nc(NC(=O)CSc2nnnn2C)sc1C | -9% | -22% | 9% | -12% | -2% | ?
SMILES | PLK1 PBD block | 12-LOX inh | HP1b binding inh | JMJD2A Tudor inh | BAZ2B block | G9a inh
O=C(N/N=C1/C(=O)c2cccc3cccc1c23)c1ccc(Cl)cc1 | ? | 0%[57.4 µM] | -9% | 35µM* | 50µM* | ?
Cc1ccc(S(=O)(=O)N2[C@@H](c3ccccc3F)C(C(=O)O)=CC[C@H]2c2ccc(Cl)c(Cl)c2)cc1 | ? | ? | 27% | -19% | 71µM* | -28%[2.33 µM]
Clc1ccc(NC2(c3nnnn3C3CCCCC3)CCCCC2)cc1 | 27µM* | 6% | ? | ? | -2% | 6%
CCOC(=O)c1sc(=NC(=O)c2cccc(Br)c2)n(C)c1C | 0% | 7% | 54% | -1% | 5% | 46%
CCc1cc(=O)oc2cc(C)c(CN3CCCC(C)C3)c(O)c12 (centres undefined) | ? | ? | -31% | 35µM* | 22µM* | ?
CN(CCOc1ccccc1)Cc1ccccc1 | -14% | nt | nt | nt | nt | nt
C/C(CC(=O)Nc1ccc(N(C)C)cc1)=N\NC(=O)c1ccncc1 | -21% | 16% | 17% | -12% | -33% | 35µM*
COC(=O)[C@]12C[C@H](CC(=O)N3CCOCC3)C(=O)N(Cc3ccccc3)C1=C[C@H](COCc1ccccc1)O[C@@H]2C | nt | 35% | nt | nt | nt | nt
Cc1cccc(NC(=O)CSCC(=O)N(C)CC(=O)Nc2cccc(F)c2)c1 | -7% | -10% | 34% | -18% | -6% | -13%[0.501 µM]
COC(=O)N1C(=O)[C@@](c2ccc(OC)cc2)(C(C)C)N1C(=O)OC | -26% | 6% | 54% | -15% | -23% | -33%
CC(C)c1nnc(NC(=O)CCc2ccccc2)s1 | -1% | -12% | 34% | -3% | -1% | -7%[2.33 µM]
CSc1ccc(NC(=O)NCCN2CCc3ccccc3C2)cc1 | -1% | ? | -5% | ? | ? | ?
COc1ccccc1CN1CC(C(=O)N(C)Cc2ccc(C)o2)CCC1=O (centres undefined) | -11% | -3% | 23% | -8% | -19% | 35µM*
Cc1ccc(C2=NN(C(=O)CSc3nnnn3C)C(c3ccco3)C2)cc1 (centres undefined) | -2% | 169% | 18% | -17% | -8% | 0.89µM*
COc1ccc(C2C(C(=O)c3ccccc3)N3c4ccccc4C=CC3C2[N+](=O)[O-])cc1 (centres undefined) | 43% | ? | -5% | -23% | ? | 35µM*
CCN(CC)C(=O)C1CCCN(C/C(C)=C/c2ccccc2)C1 (centres undefined) | -3% | ? | ? | 1.6µM* | 50µM* | 16µM*
COc1ccc(/C=N/N=C2/NC(=O)C(CC(=O)NC(N)=O)S2)cc1 (centres undefined) | 10% | -1% | 41% | -10% | -13% | 12%
COc1cc(S(=O)(=O)N(Cc2ccccn2)Cc2ccccc2Cl)ccc1-n1cnnn1 | -1% | -2% | 20% | -1% | -2% | 21%[59 µM]
Cc1ccc(CNC(=O)Cc2nn(C)c(=O)c3ccccc23)cc1F | nt | 18% | nt | nt | nt | nt
Fc1ccc(/C=N/NC2=Nc3cccc4cccc2c34)cc1 | -1% | -17% | -16% | ? | ? | -13%[59 µM]
Oc1ccc(-c2n[nH]c(=S)n2-c2ccc3c(c2)OCCO3)c(O)c1 | -27% | ? | 7% | 10µM* | -29% | 1.8µM*
NC(=S)N/N=C/c1ccccc1O | 1% | 0% | 39% | 89µM* | 35µM* | 6%
CCOC(=O)/C=C1\NC2(CCCCC2)Cc2cc(OC)c(OC)cc21 | -9% | -40% | 5% | -4% | nt | nt
CN(C)c1ccc(CNC(=O)c2cc3ccccn3n2)cc1 | nt | -17% | -12% | ? | ? | 16µM*

Screening results: PubChem, National Center for Advancing Translational Sciences (NCATS)
